Assay results from ChEMBL document CHEMBL5724796, “Tm Shift (DSF) assay results for EUbOPEN Chemogenomics Library” (2024).
“And” between values parts separate entries of the source, which are not always exact repeats. Identical values can stand only once.

Key:
Settings in all cases: Compound concentration 20.0 uM
[1] = biological target: Tyrosine-protein kinase ABL1 (Homo sapiens) (UniProt P00519)
[2] = biological target: Bromodomain-containing protein 4 (Homo sapiens) (UniProt O60885)
[3] = biological target: Cyclin-dependent kinase 2 (Homo sapiens) (UniProt P24941)
[4] = biological target: Casein kinase I isoform delta (Homo sapiens) (UniProt P48730)
Casein kinase I isoform delta (Homo sapiens), sequence (P48730 whole entry, looked up, canonical isoform): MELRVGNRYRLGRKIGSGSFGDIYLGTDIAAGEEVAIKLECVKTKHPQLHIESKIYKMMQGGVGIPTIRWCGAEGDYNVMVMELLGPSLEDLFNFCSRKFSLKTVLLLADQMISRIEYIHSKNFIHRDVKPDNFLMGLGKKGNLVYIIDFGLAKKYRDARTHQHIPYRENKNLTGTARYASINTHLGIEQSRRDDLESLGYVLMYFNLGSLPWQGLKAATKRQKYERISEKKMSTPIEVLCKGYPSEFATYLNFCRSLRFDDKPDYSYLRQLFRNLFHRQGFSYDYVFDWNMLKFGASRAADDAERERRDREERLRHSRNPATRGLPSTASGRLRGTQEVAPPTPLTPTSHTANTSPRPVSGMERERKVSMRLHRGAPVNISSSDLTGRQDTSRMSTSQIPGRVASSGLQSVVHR

[5] = biological target: Glycogen synthase kinase-3 beta (Homo sapiens) (UniProt P49841)
Glycogen synthase kinase-3 beta (Homo sapiens), sequence (P49841 whole entry, looked up): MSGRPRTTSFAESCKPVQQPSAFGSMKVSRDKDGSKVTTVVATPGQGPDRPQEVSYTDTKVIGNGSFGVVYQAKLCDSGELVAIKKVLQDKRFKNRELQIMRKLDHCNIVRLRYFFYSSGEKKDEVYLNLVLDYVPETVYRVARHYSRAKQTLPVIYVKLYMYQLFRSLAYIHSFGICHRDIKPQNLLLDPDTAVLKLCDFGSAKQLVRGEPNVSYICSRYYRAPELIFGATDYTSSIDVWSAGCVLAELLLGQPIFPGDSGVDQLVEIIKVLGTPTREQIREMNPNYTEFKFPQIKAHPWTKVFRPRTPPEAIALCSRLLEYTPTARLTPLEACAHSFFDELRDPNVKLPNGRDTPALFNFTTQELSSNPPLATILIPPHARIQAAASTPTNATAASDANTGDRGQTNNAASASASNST

[6] = biological target: Mitogen-activated protein kinase 1 (Homo sapiens) (UniProt P28482)
Mitogen-activated protein kinase 1 (Homo sapiens), sequence (P28482 whole entry): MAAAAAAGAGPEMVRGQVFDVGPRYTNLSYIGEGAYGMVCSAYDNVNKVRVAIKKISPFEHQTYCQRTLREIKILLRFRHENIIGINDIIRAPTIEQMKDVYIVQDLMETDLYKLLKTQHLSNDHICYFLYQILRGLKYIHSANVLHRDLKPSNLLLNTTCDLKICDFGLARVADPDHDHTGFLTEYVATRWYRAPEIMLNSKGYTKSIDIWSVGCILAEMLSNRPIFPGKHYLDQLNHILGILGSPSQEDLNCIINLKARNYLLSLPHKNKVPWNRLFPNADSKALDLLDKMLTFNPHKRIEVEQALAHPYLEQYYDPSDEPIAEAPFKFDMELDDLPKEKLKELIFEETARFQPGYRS

[7] = biological target: T1, Aurora kinase A (Homo sapiens) (UniProt O14965)
T1 sequence (whole entry): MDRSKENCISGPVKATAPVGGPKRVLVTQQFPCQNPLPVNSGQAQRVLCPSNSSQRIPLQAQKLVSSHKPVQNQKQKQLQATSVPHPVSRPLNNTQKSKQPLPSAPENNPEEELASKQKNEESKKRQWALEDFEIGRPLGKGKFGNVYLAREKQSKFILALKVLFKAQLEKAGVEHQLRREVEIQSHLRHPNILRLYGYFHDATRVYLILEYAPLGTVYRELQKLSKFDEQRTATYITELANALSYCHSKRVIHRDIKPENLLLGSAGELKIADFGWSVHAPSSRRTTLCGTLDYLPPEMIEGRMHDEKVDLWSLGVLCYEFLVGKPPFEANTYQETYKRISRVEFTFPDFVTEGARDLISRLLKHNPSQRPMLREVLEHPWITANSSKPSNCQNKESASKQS

[8] = biological target: T2, Transcription intermediary factor 1-alpha (Homo sapiens) (UniProt O15164)
T2 sequence (whole entry): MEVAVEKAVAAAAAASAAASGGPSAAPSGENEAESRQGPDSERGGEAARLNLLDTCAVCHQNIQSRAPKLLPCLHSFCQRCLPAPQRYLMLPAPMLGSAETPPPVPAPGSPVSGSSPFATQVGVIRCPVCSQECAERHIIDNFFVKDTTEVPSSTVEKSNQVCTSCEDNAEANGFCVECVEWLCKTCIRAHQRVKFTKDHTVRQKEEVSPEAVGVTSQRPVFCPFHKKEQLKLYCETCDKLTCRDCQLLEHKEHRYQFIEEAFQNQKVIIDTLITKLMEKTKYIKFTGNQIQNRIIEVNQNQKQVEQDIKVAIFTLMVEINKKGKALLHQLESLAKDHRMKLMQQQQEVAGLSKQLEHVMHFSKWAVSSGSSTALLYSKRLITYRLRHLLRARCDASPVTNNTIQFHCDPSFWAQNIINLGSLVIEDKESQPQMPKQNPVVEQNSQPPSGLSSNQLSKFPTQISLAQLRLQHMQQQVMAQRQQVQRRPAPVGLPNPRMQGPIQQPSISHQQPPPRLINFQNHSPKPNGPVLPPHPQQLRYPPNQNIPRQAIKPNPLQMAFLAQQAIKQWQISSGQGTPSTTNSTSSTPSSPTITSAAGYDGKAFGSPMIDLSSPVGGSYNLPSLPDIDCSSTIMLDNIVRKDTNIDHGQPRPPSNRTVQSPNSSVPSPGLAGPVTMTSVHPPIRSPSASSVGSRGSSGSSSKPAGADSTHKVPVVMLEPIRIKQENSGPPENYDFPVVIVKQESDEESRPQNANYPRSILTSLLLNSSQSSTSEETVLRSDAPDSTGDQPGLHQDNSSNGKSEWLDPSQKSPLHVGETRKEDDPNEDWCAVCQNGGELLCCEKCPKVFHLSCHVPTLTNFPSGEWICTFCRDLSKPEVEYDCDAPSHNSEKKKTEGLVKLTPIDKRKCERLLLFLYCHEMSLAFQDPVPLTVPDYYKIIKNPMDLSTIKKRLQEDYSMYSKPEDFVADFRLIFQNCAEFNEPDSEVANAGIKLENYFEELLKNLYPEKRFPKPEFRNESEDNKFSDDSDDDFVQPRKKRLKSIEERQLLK

Tyrosine-protein kinase ABL1 (Homo sapiens), sequence (P00519 whole entry): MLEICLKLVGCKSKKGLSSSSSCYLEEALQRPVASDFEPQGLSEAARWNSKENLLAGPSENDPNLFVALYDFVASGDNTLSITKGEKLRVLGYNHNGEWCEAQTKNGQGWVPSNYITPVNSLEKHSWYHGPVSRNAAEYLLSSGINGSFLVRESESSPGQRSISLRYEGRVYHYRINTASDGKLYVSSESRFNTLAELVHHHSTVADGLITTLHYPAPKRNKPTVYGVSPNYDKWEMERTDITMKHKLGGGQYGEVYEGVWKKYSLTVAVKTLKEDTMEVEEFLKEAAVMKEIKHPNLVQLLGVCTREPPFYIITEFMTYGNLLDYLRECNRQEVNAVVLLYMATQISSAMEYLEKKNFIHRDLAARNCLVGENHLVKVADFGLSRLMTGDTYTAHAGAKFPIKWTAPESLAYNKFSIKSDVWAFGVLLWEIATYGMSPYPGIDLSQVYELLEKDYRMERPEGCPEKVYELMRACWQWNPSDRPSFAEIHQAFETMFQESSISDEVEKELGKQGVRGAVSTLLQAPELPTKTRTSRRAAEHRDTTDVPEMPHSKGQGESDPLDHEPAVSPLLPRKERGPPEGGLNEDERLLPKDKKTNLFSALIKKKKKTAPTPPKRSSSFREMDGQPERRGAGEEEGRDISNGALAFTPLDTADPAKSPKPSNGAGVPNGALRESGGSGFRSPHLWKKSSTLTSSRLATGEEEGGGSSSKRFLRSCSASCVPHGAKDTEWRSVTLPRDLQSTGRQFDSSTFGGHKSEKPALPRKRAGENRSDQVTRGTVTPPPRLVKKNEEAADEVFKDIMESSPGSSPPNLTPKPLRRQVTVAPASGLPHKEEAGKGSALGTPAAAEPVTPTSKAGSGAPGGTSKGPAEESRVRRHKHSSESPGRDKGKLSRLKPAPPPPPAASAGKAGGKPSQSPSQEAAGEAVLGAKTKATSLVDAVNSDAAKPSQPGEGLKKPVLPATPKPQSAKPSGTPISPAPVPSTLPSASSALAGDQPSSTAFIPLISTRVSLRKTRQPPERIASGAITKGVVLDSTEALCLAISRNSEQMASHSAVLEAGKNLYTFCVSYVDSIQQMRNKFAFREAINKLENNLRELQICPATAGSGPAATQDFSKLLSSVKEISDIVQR

Row | Compound | ΔTm [1] | ΔTm [2] | ΔTm [3] | ΔTm [4] | ΔTm [5] | ΔTm [6] | ΔTm [7] | ΔTm [8]
1 | CC(C)N(C(=O)c1cc(F)ccc1Oc1cncnc1N1CC2(CCN(C[C@H]3CC[C@H](NS(C)(=O)=O)CC3)CC2)C1)C(C)C | 0.57 °C | -1.5 °C | 0.13 °C | -0.36 °C | -0.7 °C | 0.13 °C | -2.37 °C | 0.16 °C
2 | C[C@@H](Oc1ccc(CNC(=O)c2cccnc2Oc2ccc3c(c2)OCO3)c(F)c1)C(=O)O | 0.69 °C | -1.71 °C | 0.09 °C | -0.5 °C | -0.12 °C | 0.23 °C | -1.52 °C | -0.05 °C
3 | Cc1cc(C)nc(SCC(=O)Nc2ncc(Cc3cccc4ccccc34)s2)n1 | 1.25 °C | -0.67 °C | 0.38 °C | 5.19 °C | -0.21 °C | -4.06 °C | -1.18 °C | 5.54 °C
4 | CCOc1ccc2nc(-c3cccc(OCC(=O)NC(C)C)c3)nc(Nc3ccc(-c4cn[nH]c4)cc3)c2c1 | 0.09 °C | -0.68 °C | 0.3 °C | -1.4 °C | -0.35 °C | -2.16 °C | 0 °C | 0 °C
5 | CN1C(=O)c2c(nn(Cc3ccc(-c4cccc(F)n4)cc3)c2Nc2ccccc2)N2C1=N[C@@H]1CCC[C@@H]12 | 0.2 °C | 0.64 °C | -0.42 °C | -0.09 °C | 2.76 °C | 0.5 °C | -0.82 °C | 0.46 °C
6 | CS(=O)(=O)Nc1ccc2oc3c(OC(F)F)ccc(C(=O)Nc4c(Cl)cncc4Cl)c3c2c1 | 0.6 °C | -1.02 °C | -0.16 °C | -1.11 °C | -0.39 °C | 0.24 °C | -1.56 °C | 0.09 °C
7 | O=c1[nH]c(CS[C@H]2CC[C@H](O)CC2)nc2cc(OCC3CC3)cc(F)c12 | 0.58 °C | -1.62 °C | -0.32 °C | -5.43 °C | 0 °C | 0.1 °C | -0.76 °C | -0.56 °C
8 | O=C1c2ccccc2C(=O)c2oc(-c3ccc(F)cc3)nc21 | 0.01 °C | -1.84 °C | -0.07 °C | -0.12 °C | -0.33 °C | 0.17 °C | -2.4 °C | -0.61 °C
9 | Cc1cc(-c2ccc3nc(C4CCOCC4)n(CCOC(F)(F)F)c3c2)cn(C)c1=O | 0.26 °C | 10.3 °C | 0.15 °C | 0.13 °C | -0.07 °C | -0.47 °C | -0.36 °C | -0.3 °C
10 | COc1cc2c(NC3CCN(C4CCCCC4)CC3)nc(N3CCCN(C(C)C)CC3)nc2cc1OCCCN1CCCCC1 | 0.29 °C | -1.02 °C | 0.48 °C | 0.1 °C | 0.08 °C | -0.69 °C | 0.32 °C | 0.36 °C
11 | CS(=O)(=O)c1ccc(Oc2cc(F)cc(C#N)c2)c2c1C(O)C(F)C2 (stereo not given) | 0.53 °C | -2.49 °C | 0.01 °C | -0.13 °C | -0.04 °C | 0.54 °C | -2.47 °C | -0.39 °C
12 | CC(C)c1c(-c2ccccc2)[nH]c2c(C#N)cnn2c1=O | 0.72 °C | -2.81 °C | 0.4 °C | -0.22 °C | -0.15 °C | 0.17 °C | -1.64 °C | -0.06 °C
13 | Cc1cc(N2C[C@@H](C)N[C@@H](C)C2)ncc1-c1ccc(-c2nc3c(ccn3C)c(=O)[nH]2)cc1 | 1.3 °C | -0.52 °C | 0.78 °C | 0.59 °C | 0.66 °C | 0.08 °C | -1.4 °C | 0.61 °C
14 | CCC[C@@H]1CNCc2c1[nH]c(=O)c(C#N)c2N1CCC2(CC1)CC2 | 0.32 °C | -1.86 °C | 0.24 °C | 0.29 °C | 0.07 °C | -0.21 °C | -0.58 °C | -0.85 °C
15 | Nc1ccccc1NC(=O)c1ccc(CNc2nccc(-c3cccnc3)n2)cc1 | 1.28 °C | -1.59 °C | 0.7 °C | 2.88 °C | 0.76 °C | 0.18 °C | 5.93 °C | -0.03 °C
16 | O=C(C1CC1)N1CC[C@@H](Cc2n[nH]c(=O)n2-c2ccc(-c3ccc4occc4c3)cc2)C1 | 0.72 °C and 0.71 °C | -1.91 °C and -3.51 °C | -0.31 °C and -0.16 °C | 0.35 °C and -0.18 °C | -0.54 °C and 0.29 °C | 0.34 °C and 0.05 °C | -4.5 °C and -1.89 °C | -1.14 °C and -0.89 °C
17 | O=C(NCc1ccc(Cl)cc1)C1CCN(S(=O)(=O)c2cc(Cl)cc(Cl)c2)CC1 | 0.35 °C | -2.83 °C | 0.17 °C | -0.37 °C | -1.43 °C | 0.06 °C | -1.55 °C | 0.02 °C
18 | CCC1CCCCN1C(=O)n1ncc(C(O)(c2ccccc2)c2ccccc2)n1 (stereo not given) | -3.62 °C | -3.03 °C | -0.45 °C | 0.07 °C | -6.94 °C | 0.16 °C | -2.31 °C | -1 °C
19 | CCCCNc1cc(C(=O)O)cc(S(N)(=O)=O)c1Oc1ccccc1 | 0.19 °C | -1.86 °C | -0.19 °C | 0.17 °C | -0.41 °C | 0.13 °C | 0.14 °C | 0.82 °C
20 | CC(=O)O[C@]1(C(C)=O)CC[C@H]2[C@@H]3CCC4=CC(=O)CCC4=C3[C@@H](c3ccc(N(C)C)cc3)C[C@@]21C | 0.29 °C | -2.72 °C | -0.32 °C | 0.22 °C | -0.83 °C | -0.05 °C | -1.14 °C | -1.79 °C
